Several values for one entry are separate records, joined by “and”; a condition that tells them apart may be missing. Identical values can stand only once. Results filed as inconclusive are left out. Where a structure was tested more than once in an assay, its records may differ in their call. Activity calls are given as the source filed them. The calls were made as follows: active = hit-call score of the fitted dose curve at least 0.9, where 1 is the maximum; inconclusive = response in the unintended direction; inactive = score below 0.9.
Assays:
[1] = biological target: frog Thyroid hormone Receptor alpha (TRa), thra-a (gene 397942) (UniProt P15204); assay: ATG_frTRa_XSP1: Attagene TRANS-FACTORIAL Multi-Species (XSP1) HepG2 Assay for frog Thyroid hormone Receptor alpha (TRa) (AID 2283804)
In short: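 HepG2 cells transiently transfected with frog TRa-GAL4 chimeric reporter units, dosed 24 hr with 3 nM 6-alpha-fluorotestosterone present; reporter mRNA quantified by RT-PCR, fluorescent labelling and capillary electrophoresis, gain of signal versus DMSO.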

[2] = biological target: human Thyroid hormone Receptor alpha (TRa), THRA (gene 7067) (UniProt P10827); assay: ATG_hTRa_XSP1: Attagene TRANS-FACTORIAL Multi-Species (XSP1) HepG2 Assay for human Thyroid hormone Receptor alpha (TRa) (AID 2283805)
In short: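 HepG2 cells transiently transfected with GAL4-UAS reporter units expressing chimeric NR-Gal4 proteins, dosed 24 hours with 3 nM 6-alpha-fluorotestosterone present. Reporter mRNA measured by RT-PCR and capillary electrophoresis; gain of signal fitted versus DMSO.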

[3] = biological target: zebrafish Thyroid Hormone Receptor alpha (TRa), thraa (gene 30670) (UniProt Q98867); assay: ATG_zfTRa_XSP1: Attagene TRANS-FACTORIAL Multi-Species (XSP1) HepG2 Assay for zebrafish Thyroid Hormone Receptor alpha (TRa) (AID 2283807)
In short: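 HepG2 cells transiently transfected with GAL4-UAS reporter units including a zebrafish TRa–Gal4 chimera, dosed 24 h with 3 nM 6-alpha-fluorotestosterone present. Reporter mRNA quantified by RT-PCR and capillary electrophoresis; gain versus DMSO.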

[4] = biological target: zebrafish Thyroid Hormone Receptor beta (TRb), thrb (gene 30607) (UniProt Q9PVE4); assay: ATG_zfTRb_XSP1: Attagene TRANS-FACTORIAL Multi-Species (XSP1) HepG2 Assay for zebrafish Thyroid Hormone Receptor beta (TRb) (AID 2283809)
In short: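 HepG2 cells transiently transfected with multiplexed GAL4-UAS reporter units expressing chimeric zebrafish TRb–Gal4. Dosed 24 h with 3 nM 6-alpha-fluorotestosterone present; reporter mRNA measured by RT-PCR, HpaI digestion and capillary electrophoresis; gain of signal versus DMSO.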

[5] = ATG_M_06_XSP2: Attagene TRANS-FACTORIAL Multi-Species (XSP2) HepG2 Assay for M06 Transcription Factor (Internal Marker) (AID 2283811);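 also: internal background marker reporter mRNA measured by RT-PCR and capillary electrophoresis; hits are increases in signal above the DMSO baseline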
In short: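 HepG2, multiplexed reporter transfection; 24 h dosing; AR stimulated with 3 nM 6-alpha-fluorotestosterone + 1.5 nM norgestrel; RNA → RT-PCR → 6-FAM primer extension → HpaI → CE. Positive direction vs DMSO.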

[6] = system: turtle Estrogen Receptor (ERa), gene 101933533; assay: ATG_trERa_XSP2: Attagene TRANS-FACTORIAL Multi-Species (XSP2) HepG2 Assay for turtle Estrogen Receptor (ERa) (AID 2283812);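 also: human HepG2 liver cells transiently expressing turtle ERa-Gal4 chimeric receptor; actives raise reporter signal above DMSO so AC50 reflects agonist activity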
In short: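 HepG2 cells transiently transfected with GAL4-UAS reporter units expressing turtle ERa-Gal4 chimera. Reporter mRNA measured after 24 h dosing by RT-PCR, fluorescent labelling and capillary electrophoresis; gain of signal fitted versus DMSO.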

[7] = system: turtle Androgen Receptor (AR), gene 101947425; assay: ATG_trAR_XSP2: Attagene TRANS-FACTORIAL Multi-Species (XSP2) HepG2 Assay for turtle Androgen Receptor (AR) (AID 2283815)
In short: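 HepG2 cells transiently transfected with GAL4-UAS reporter units for chimeric NR-Gal4 receptors; 24 h dosing in presence of 3 nM 6-alpha-fluorotestosterone and 1.5 nM norgestrel. Reporter mRNA by RT-PCR and capillary electrophoresis, gain of signal versus DMSO.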

[8] = biological target: zebrafish Estrogen Receptor (ER1), esr1 (gene 259252) (UniProt P57717); assay: ATG_zfER1_XSP2: Attagene TRANS-FACTORIAL Multi-Species (XSP2) HepG2 Assay for zebrafish Estrogen Receptor (ER1) (AID 2283816)
In short: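 HepG2 cells transiently transfected with a GAL4-UAS reporter and a chimeric zebrafish ER1-Gal4 construct, dosed 24 h. Reporter mRNA quantified by RT-PCR, labelling, HpaI digestion and capillary electrophoresis, relative to DMSO.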

[9] = biological target: chicken Estrogen Receptor (ERa), ESR1 (gene 396099) (UniProt P06212); assay: ATG_chERa_XSP2: Attagene TRANS-FACTORIAL Multi-Species (XSP2) HepG2 Assay for chicken Estrogen Receptor (ERa) (AID 2283817);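 also: actives raise reporter signal above DMSO so AC50 reflects ER activation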
In short: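 Transient MRTU transfection of HepG2 → 24 h chemical dosing → TriZol RNA, oligo(dT) RT → PCR, 6-FAM primer extension, HpaI digest → CE quantitation of chicken ERa-Gal4-driven reporter mRNA. Positive direction vs DMSO.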

[10] = system: chicken Androgen Receptor (AR), gene 422165; assay: ATG_chAR_XSP2: Attagene TRANS-FACTORIAL Multi-Species (XSP2) HepG2 Assay for chicken Androgen Receptor (AR) (AID 2283819);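 also: hits raise reporter mRNA above DMSO so potency is for activation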
In short: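 HepG2 cells transiently transfected with chicken AR–GAL4 chimeric reporter constructs, stimulated with 3 nM 6-alpha-fluorotestosterone plus 1.5 nM norgestrel, dosed 24 h. Reporter mRNA quantified by RT-PCR and capillary electrophoresis; gain of signal fitted versus DMSO.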

[11] = system: frog Estrogen Receptor (ER), gene 398734; assay: ATG_frER1_XSP2: Attagene TRANS-FACTORIAL Multi-Species (XSP2) HepG2 Assay for frog Estrogen Receptor (ER) (AID 2283821);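 also: hits raise reporter mRNA above DMSO baseline so potency means agonist or activator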
In short: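 Steps: transfect HepG2 with multiple reporter transcription units; treat with chemical for 24 h; isolate RNA, reverse-transcribe, PCR-amplify, label with 6-FAM, digest with HpaI; resolve fragments by capillary electrophoresis. Signal is scored against DMSO.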

[12] = system: zebrafish Estrogen Receptor (ER2b), gene 317733; assay: ATG_zfER2b_XSP2: Attagene TRANS-FACTORIAL Multi-Species (XSP2) HepG2 Assay for zebrafish Estrogen Receptor (ER2b) (AID 2283823);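 also: fitted upward as reporter gain over DMSO so potency reflects activation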
In short: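 Transcriptional induction measured as reporter mRNA (RT-PCR, fluorescent capillary electrophoresis) in transiently transfected HepG2 cells after 24 h dosing; DMSO served as negative control and baseline.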

[13] = system: frog Androgen Receptor (AR), gene 399456; assay: ATG_frAR_XSP2: Attagene TRANS-FACTORIAL Multi-Species (XSP2) HepG2 Assay for frog Androgen Receptor (AR) (AID 2283824);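 also: actives raise reporter signal above DMSO so AC50 reflects agonist-like induction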
In short: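 HepG2 cells transiently transfected with GAL4-UAS reporter units and frog (Xenopus laevis) AR-Gal4 chimera; reporter mRNA measured 24 h after dosing by RT-PCR and capillary electrophoresis. Gain of signal fitted relative to DMSO baseline.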

[14] = ATG_M_32_XSP2: Attagene TRANS-FACTORIAL Multi-Species (XSP2) HepG2 Assay for M19 Transcription Factor (Internal Marker) (AID 2283826)
In short: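 An internal background marker among multiplexed transfected reporters in HepG2 liver cells was measured 24 h after dosing. Androgen receptor stimulation came from 3 nM 6-alpha-fluorotestosterone and 1.5 nM norgestrel.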

[15] = biological target: GAL4 Transcription Factor (Internal Marker), GAL4 (gene 855828) (UniProt P04386); assay: ATG_GAL4_XSP2: Attagene TRANS-FACTORIAL Multi-Species (XSP2) HepG2 Assay for GAL4 Transcription Factor (Internal Marker) (AID 2283814);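 also: GAL4 reporter mRNA background control in MRTU transfected cells not a receptor target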
In short: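 HepG2 cells transiently transfected with GAL4-UAS reporter units, stimulated with 3 nM 6-alpha-fluorotestosterone plus 1.5 nM norgestrel, dosed 24 h. Reporter mRNA by RT-PCR/capillary electrophoresis; gain-of-signal fit versus DMSO, background control.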

[16] = biological target: Nuclear receptor subfamily 1 group I member 2 (Mus musculus) (UniProt O54915); assay: ATG_mPXR_XSP1: Attagene TRANS-FACTORIAL Multi-Species (XSP1) HepG2 Assay for mouse Pregnane X Receptor (PXR) (AID 2283803)
In short: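 Transiently transfected HepG2 cells expressing a receptor-Gal4 chimera drive a GAL4-UAS reporter; 3 nM 6-alpha-fluorotestosterone included. Reporter mRNA read 24 h post-dose by RT-PCR and capillary electrophoresis; gain of signal relative to DMSO.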

[17] = system: turtle Thyroid Hormone Receptor, alpha (TRa), gene 101949057; assay: ATG_trTRa_XSP1: Attagene TRANS-FACTORIAL Multi-Species (XSP1) HepG2 Assay for turtle Thyroid Hormone Receptor, alpha (TRa) (AID 2283806)
In short: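 HepG2 cells transiently transfected with GAL4-UAS reporter units and chimeric receptor-Gal4 constructs, with 3 nM 6-alpha-fluorotestosterone present. Reporter mRNA was quantified 24 h after dosing by RT-PCR, 6-FAM labelling and capillary electrophoresis; gain of signal versus DMSO.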

[18] = ATG_XTT_Cytotoxicity_XSP1: Cytotoxicity Assessment in the Attagene TRANS-FACTORIAL Multi-Species (XSP1) HepG2 Assay (AID 2283810)
In short: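 XTT viability readout taken at 24 hours post-dosing in HepG2 liver cells co-treated with 3 nM 6-alpha-fluorotestosterone. Signal loss relative to DMSO controls reflects cytotoxicity.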

[19] = biological target: human Thyroid hormone Receptor beta (TRb), THRB (gene 7068) (UniProt P10828); assay: ATG_hTRb_XSP1: Attagene TRANS-FACTORIAL Multi-Species (XSP1) HepG2 Assay for human Thyroid hormone Receptor beta (TRb) (AID 2283808)
In short: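 HepG2 cells transiently transfected with reporter units driving GAL4-UAS reporters for chimeric NR-Gal4 proteins; 24 h chemical exposure with 3 nM 6-alpha-fluorotestosterone present. Reporter mRNA quantified by RT-PCR and capillary electrophoresis, gain of signal versus DMSO.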

Measured: AC50

Sequence of zebrafish Estrogen Receptor (ER1), esr1 (gene 259252) (P57717 whole entry, looked up, the tested form may be a part): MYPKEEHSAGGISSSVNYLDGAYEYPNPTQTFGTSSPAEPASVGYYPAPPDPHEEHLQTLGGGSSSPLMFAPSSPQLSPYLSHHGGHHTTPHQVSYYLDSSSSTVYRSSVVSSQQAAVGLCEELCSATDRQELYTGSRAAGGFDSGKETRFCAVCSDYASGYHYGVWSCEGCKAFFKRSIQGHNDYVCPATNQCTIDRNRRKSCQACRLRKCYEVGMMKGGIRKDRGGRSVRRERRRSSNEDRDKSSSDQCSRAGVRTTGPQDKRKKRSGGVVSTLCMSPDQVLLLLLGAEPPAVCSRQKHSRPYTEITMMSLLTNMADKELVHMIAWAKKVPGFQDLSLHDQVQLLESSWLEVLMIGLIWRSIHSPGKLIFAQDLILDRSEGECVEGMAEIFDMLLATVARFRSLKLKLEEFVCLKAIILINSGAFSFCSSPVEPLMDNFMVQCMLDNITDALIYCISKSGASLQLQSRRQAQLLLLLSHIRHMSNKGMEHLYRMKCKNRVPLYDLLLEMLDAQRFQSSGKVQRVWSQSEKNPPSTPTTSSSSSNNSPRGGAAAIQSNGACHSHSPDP
Sequence of zebrafish Thyroid Hormone Receptor alpha (TRa), thraa (gene 30670) (Q98867 whole entry, looked up, the tested form may be a part): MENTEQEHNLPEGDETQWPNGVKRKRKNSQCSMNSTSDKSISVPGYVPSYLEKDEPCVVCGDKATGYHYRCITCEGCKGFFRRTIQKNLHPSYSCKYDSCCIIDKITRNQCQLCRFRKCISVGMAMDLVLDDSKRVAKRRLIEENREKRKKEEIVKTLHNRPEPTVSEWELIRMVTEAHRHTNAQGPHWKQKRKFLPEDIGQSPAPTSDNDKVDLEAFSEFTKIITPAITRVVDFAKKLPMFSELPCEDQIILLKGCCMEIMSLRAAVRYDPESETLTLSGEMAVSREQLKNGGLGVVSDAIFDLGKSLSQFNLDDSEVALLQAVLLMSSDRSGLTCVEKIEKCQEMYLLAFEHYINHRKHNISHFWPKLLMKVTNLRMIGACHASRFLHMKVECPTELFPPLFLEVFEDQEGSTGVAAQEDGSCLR
Sequence of chicken Estrogen Receptor (ERa), ESR1 (gene 396099) (P06212 whole entry, looked up, the tested form may be a part): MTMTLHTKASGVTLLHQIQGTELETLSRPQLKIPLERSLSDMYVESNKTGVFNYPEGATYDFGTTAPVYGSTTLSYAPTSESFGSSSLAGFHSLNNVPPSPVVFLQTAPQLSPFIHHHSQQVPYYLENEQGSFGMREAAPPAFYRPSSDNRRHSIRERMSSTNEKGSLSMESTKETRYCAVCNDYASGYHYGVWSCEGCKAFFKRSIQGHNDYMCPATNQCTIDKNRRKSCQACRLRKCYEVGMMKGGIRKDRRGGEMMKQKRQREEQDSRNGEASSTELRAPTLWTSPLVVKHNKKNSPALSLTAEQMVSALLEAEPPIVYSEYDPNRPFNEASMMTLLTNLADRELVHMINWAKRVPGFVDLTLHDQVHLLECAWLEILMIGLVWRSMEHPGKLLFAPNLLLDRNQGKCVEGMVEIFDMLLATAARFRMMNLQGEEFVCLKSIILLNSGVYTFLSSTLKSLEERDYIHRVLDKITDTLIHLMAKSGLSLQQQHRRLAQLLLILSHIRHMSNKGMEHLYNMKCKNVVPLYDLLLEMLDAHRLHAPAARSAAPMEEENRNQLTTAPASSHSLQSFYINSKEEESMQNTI
Sequence of zebrafish Thyroid Hormone Receptor beta (TRb), thrb (gene 30607) (Q9PVE4 whole entry, looked up, the tested form may be a part): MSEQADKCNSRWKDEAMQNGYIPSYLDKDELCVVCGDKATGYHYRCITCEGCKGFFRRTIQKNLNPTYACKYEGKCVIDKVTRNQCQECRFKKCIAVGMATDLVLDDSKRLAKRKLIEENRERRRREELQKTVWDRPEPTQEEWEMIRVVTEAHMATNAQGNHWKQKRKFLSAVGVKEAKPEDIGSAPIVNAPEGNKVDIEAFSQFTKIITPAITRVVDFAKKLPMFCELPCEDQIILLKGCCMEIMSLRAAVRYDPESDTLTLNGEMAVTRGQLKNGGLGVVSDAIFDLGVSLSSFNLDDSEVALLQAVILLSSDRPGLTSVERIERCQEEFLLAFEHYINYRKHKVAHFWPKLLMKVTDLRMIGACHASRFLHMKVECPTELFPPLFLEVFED
Sequence of human Thyroid hormone Receptor alpha (TRa), THRA (gene 7067) (P10827 whole entry, looked up, the tested form may be a part): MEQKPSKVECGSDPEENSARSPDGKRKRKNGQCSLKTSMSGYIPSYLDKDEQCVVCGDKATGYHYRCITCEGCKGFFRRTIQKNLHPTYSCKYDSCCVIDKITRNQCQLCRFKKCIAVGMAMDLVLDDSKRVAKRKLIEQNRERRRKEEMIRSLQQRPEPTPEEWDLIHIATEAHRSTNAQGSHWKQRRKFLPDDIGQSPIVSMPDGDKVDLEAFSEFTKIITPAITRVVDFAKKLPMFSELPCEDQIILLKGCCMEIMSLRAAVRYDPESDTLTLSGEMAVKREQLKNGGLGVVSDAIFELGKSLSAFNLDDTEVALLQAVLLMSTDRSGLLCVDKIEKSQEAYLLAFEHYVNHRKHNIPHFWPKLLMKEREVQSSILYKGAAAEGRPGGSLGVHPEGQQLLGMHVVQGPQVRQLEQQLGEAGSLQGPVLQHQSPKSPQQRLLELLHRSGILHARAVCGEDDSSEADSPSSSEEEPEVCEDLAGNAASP
Sequence of frog Thyroid hormone Receptor alpha (TRa), thra-a (gene 397942) (P15204 whole entry, looked up, the tested form may be a part): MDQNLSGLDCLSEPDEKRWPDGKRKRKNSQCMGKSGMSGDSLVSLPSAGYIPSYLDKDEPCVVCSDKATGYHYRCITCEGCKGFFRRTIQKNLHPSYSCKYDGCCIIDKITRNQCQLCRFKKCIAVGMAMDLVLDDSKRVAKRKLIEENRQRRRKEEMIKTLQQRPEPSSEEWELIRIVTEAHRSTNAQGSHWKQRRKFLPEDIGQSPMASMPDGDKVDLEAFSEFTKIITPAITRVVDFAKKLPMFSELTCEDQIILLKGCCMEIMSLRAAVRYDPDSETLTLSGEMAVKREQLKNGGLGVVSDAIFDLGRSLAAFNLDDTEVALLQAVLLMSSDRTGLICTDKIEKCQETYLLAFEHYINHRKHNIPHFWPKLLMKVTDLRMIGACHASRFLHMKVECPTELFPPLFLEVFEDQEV
Sequence of GAL4 Transcription Factor (Internal Marker), GAL4 (gene 855828) (P04386 whole entry, looked up, the tested form may be a part): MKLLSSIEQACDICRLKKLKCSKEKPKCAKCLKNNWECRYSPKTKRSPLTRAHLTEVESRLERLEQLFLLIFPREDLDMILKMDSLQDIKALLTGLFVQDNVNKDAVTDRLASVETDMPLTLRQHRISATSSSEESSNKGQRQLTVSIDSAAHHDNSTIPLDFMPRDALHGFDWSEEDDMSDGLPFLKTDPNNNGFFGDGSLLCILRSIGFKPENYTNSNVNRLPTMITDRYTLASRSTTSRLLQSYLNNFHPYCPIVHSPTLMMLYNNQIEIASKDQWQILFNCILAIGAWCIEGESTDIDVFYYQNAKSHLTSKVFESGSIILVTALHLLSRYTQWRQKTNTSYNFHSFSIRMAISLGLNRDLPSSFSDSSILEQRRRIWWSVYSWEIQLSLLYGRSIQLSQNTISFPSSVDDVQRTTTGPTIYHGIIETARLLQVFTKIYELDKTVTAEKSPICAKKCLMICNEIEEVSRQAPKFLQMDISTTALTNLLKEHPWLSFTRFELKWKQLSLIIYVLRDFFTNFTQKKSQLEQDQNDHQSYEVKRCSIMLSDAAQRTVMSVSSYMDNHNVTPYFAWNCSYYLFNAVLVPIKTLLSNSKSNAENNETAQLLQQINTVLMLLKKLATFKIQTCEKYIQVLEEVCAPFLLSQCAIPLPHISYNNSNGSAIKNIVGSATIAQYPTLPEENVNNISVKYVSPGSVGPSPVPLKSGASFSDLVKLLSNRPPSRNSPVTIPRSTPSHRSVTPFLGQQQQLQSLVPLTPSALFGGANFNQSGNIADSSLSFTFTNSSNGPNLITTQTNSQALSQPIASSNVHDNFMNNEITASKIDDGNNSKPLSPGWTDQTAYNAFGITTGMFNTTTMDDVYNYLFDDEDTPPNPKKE
Sequence of human Thyroid hormone Receptor beta (TRb), THRB (gene 7068) (P10828 whole entry, looked up, the tested form may be a part): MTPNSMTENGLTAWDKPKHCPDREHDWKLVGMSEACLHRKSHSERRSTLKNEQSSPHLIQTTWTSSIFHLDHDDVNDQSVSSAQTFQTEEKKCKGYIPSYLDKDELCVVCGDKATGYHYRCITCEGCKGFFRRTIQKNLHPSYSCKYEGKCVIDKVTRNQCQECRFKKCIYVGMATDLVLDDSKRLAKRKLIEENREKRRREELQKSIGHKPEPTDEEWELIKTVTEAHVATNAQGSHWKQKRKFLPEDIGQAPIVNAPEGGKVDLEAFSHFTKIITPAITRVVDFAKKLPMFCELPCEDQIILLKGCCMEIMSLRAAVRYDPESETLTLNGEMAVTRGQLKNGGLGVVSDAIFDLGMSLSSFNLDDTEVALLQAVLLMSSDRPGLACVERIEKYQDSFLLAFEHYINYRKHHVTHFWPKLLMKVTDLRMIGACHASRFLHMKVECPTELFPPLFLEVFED
Sequence of Nuclear receptor subfamily 1 group I member 2 (Mus musculus) (O54915 whole entry, looked up, the tested form may be a part): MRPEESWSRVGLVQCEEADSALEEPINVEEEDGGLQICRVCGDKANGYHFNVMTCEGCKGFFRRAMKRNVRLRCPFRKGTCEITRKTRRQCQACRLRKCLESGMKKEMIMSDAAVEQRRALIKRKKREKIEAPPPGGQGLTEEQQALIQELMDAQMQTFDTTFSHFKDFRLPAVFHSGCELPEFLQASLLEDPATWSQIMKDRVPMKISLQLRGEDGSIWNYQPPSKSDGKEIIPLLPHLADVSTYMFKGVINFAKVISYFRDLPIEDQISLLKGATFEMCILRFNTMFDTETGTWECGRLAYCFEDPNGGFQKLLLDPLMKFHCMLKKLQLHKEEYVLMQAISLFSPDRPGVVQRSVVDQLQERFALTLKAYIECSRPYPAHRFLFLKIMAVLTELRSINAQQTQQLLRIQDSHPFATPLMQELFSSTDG

CC(C)(C)c1cc(O)ccc1O
active: [6] 15.3 µM | [9] 24.6 µM | [11] 15.6 µM | [12] 55.2 µM
not listed: [15] | [16] | [17] | [18] | [19]
inactive: all other assays above

Clc1ccc(C2(Cn3cncn3)CC(Br)CO2)c(Cl)c1 (configuration not stated)
inactive: [5] | [6] | [15] | [8] | [9] | [14]
active: [6] 19.8 µM | [9] 3.47 µM | [11] 9.65 µM and 5.35 µM | [12] 51.4 µM and 29.2 µM

Oc1ccc(-c2ccccc2)cc1
inactive: [5] | [14]
active: [6] 1.44 µM and 925 nM | [8] 4.42 µM and 8.23 µM | [9] 712 nM and 200 nM | [11] 2.17 µM and 811 nM | [12] 5.61 µM and 3.05 µM

Oc1c(I)cc(I)cc1I
inactive: [5] | [8] | [11] | [12] | [14]
active: [9] 2.58 µM | [12] 57.4 µM

CC(C)C1CCC(Cc2ccc(Cl)cc2)C1(O)Cn1cncn1 (configuration not stated)
inactive: [5] | [6] | [15] | [8] | [9] | [11] | [14]
active: [12] 14.6 µM and 2.83 µM

CC12CC1(C)C(=O)N(c1cc(Cl)cc(Cl)c1)C2=O (configuration not stated)
active: [16] 19.7 µM | [6] 100 µM | [9] 58.5 µM | [12] 29.8 µM
inactive: [1] | [2] | [17] | [3] | [4] | [18] | [5] | [6] | [15] | [8] | [9] | [11] | [12] | [14]

O=C1C2(Cl)C3(Cl)C4(Cl)C(Cl)(Cl)C5(Cl)C3(Cl)C1(Cl)C5(Cl)C24Cl (configuration not stated)
active: [6] 0.514 µM | [9] 1.33 µM | [12] 4.05 µM
not listed: [7] | [10] | [13] | [15] | [16] | [18]
inactive: all other assays above

From PubChem BioAssay (EPA / NIEHS)
